Assay results: PubChem BioAssay (NCATS)
Values joined by “and” are separate entries in the source; they are usually repeats but may differ in a detail not shown here. Identical values can stand only once. Inconclusive results are not listed. Active and inactive are the calls of the source. Unless noted, the call rests on the fitted dose curve; in most records, active means well fitted curve in the direction sought with a large enough effect; inconclusive means small, poorly fitted or top-dose-only effect, or another doubt; inactive means no such curve, though single readings can be large; an effect the other way counts as inactive or inconclusive.

Legend:
[1] = Cell Viability - Jurkat (AID 426;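 active means dose-dependent loss of cell ATP signal giving a full or clear fitted curve, ranked by lower potency value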;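 further: potency means the concentration at half of the fitted maximal effect; cells exposed to compound for 40 hours at 37 °C before ATP read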); settings: qHTS
How it was run: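 Luminescent ATP read-out (CellTiter-Glo, 20 min at room temperature) after 40 hr compound exposure at 37 °C of Jurkat E6-1 cells, 5000/well. Decreased ATP taken as cytotoxicity; AC50 from standard Hill equation.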

[2] = target: Mitogen-activated protein kinase 10 (Mus musculus) (UniProt Q61831); experiment: JNK3 AlphaScreen Assay (AID 530; active means well fitted curve in either direction with a large enough effect, not every such curve was filed as active;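 further: kinase came from lysate of stimulated human HepG2 cells; signal reports phosphorylation of biotinylated GST-cJun 1-79 at Ser73 with 10 µM ATP; on the % scale 0 is the no-effect control and ±100 the full control effect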); settings: JNK3 lysate, c-Jun phosphorylation; series mostly up to 57.1 µM
How it was run: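 Kinase buffer: 20 mM Tris-HCl pH 7.6, 10 mM MgCl2, 1 mM DTT, 0.1 mM Na3VO4, 0.01% Tween-20; ATP 10 uM. Substrate biotin-GST-cJun(1-79), enzyme from activated HepG2 lysates. Detection by Ser73 phospho-antibody AlphaScreen.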

[3] = Cell Viability - H-4-II-E (AID 543); settings: H-4-II-E rat hepatoma viability; series mostly up to 92.2 µM;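 further: cells exposed to compound for 40 hours; on the % scale 0 is the no-effect control and ±100 the full control effect; nearly all actives have a fitted effect of over 35% in size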
How it was run: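 qHTS, rat hepatoma H-4-II-E, 1500 cells/well; 40 hr compound exposure, 37 °C; CellTiter-Glo ATP luminescence after 20 min RT; AC50 by standard Hill fit.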

[4] = target: Cytochrome P450 3A4 (Homo sapiens) (UniProt P08684); experiment: qHTS Assay for Inhibitors and Substrates of Cytochrome P450 3A4 (AID 884); settings: recombinant CYP3A4, Luciferin-PPXE luminescence; series mostly up to 57.1 µM; further: on the % scale 0 is the no-effect control and ±100 the full control effect; nearly all actives have a fitted effect of over 50% in size
How it was run: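 Luminescent readout of luciferin produced by CYP3A4 (20 nM) dealkylation of Luciferin-PPXE, 25 uM (its KM). NADPH-driven reaction ran 60 min at RT after 10 min compound preincubation; data scaled to 57 uM ketoconazole as 100% inhibition.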

[5] = Cell Viability - LYMP2-001 (AID 921); settings: LYMP2-001 lymphoblastoid cell viability; series mostly up to 92.2 µM;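 further: 0% = DMSO only and full inhibition = tetraoctylammonium bromide control wells; nearly all actives have a fitted effect of over 70% in size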
How it was run: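 Cellular ATP loss read by luciferase luminescence after 24 h compound exposure at 37 C in complete medium. LYMP2-001 lymphoblastoid cells, 2500/well; qHTS concentration-response data fitted with Hill equation for AC50.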

[6] = MultiTox-Fluor Cytotoxicity Assay - LYMP1-002 - Dead Cells (AID 960); settings: LYMP1-002 lymphoblastoid cells, dead-cell protease fluorescence; series mostly up to 46.1 µM;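 further: 0% = DMSO and 100% = tetraoctylammonium bromide; nearly all actives have a fitted effect of over 60% in size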
How it was run: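 Readout: fluorescence at 485/520 from cell-impermeant bis-AAF-R110 cleaved by proteases leaking from damaged cells. LYMP1-002 lymphoblastoid line, 16 hr compound treatment at 37 C, concentration-response in qHTS format; Hill-equation AC50 values.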

[7] = Cell Viability - LYMP2-024 (AID 988); settings: LYMP2-024 lymphoblastoid cell viability; series mostly up to 92.2 µM;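 further: cells exposed to compound for 24 hr at 37 °C; plate controls were DMSO only for no effect and 92 µM tetraoctylammonium bromide for full effect; nearly all actives have a fitted effect of over 60% in size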
How it was run: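 ATP-based luminescence (CellTiter-Glo, 30 min RT) after 24 h compound exposure at 37 C of 2500 lymphoblastoid cells/well; decrease in ATP taken as cytotoxicity. qHTS concentration-response fitted to standard Hill equation for AC50.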

[8] = target: Estrogen receptor (Homo sapiens) (UniProt P03372); experiment: qHTS assay for small molecule antagonists of estrogen receptor alpha signaling (AID 588513; active means well fitted curve in the direction sought with a large enough effect in the signal ratio, with a control signal flat, not every such curve was filed as active; the % refers to the signal ratio; further: on the % scale 0 is the no-effect control and ±100 the full control effect); settings: ER-alpha-UAS-bla HEK293, beta-lactamase ratio, antagonist mode; series mostly up to 76.9 µM
How it was run: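 Antagonist mode: inhibition of 0.5 nM 17-beta-estradiol-driven beta-lactamase reporter in HEK 293 ER-alpha-UAS-bla cells, 18 h at 37C, CCF4 readout after 2 h at RT. Normalised to estradiol and DMSO; titration fitted to Hill.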

[9] = target: Bile acid receptor (Homo sapiens) (UniProt Q96RI1); experiment: qHTS assay for small molecule agonists of farnesoid X receptor signaling (AID 588527; calls by dose curve;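 further: 0% = vehicle basal and 100% = reference agonist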); settings: HEK293T FXR-UAS-bla, beta-lactamase ratio, 16 h; active compounds read high
How it was run: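 Read-out: beta-lactamase reporter fluorescence with CCF4 substrate in GeneBLAzer FXR-UAS-bla HEK293T cells, after 16 h compound exposure at 37 C. Response scaled between DMSO basal (0%) and chenodeoxycholic acid at 100 uM (100%).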

[10] = target: Vitamin D3 receptor (Homo sapiens) (UniProt P11473); experiment: qHTS assay for small molecule antagonists of vitamin D receptor signaling (AID 588541; calls by dose curve;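 further: receptor activated by calcitriol during compound treatment; on the % scale 0 is the no-effect control and ±100 the full control effect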); settings: HEK293T VDR-UAS-bla, beta-lactamase ratio, antagonist mode; series mostly up to 76.7 µM
How it was run: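 Antagonist-mode beta-lactamase reporter assay: HEK293T VDR-UAS-bla cells were exposed to titrated compound alongside 1-alpha,25-dihydroxyvitamin D3 at 3 nM final for 16 h. Values were normalized to the 50 nM agonist control and DMSO basal, with IC50 and efficacy from Hill equation fits.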

[11] = target: Vitamin D3 receptor (Homo sapiens) (UniProt P11473); experiment: qHTS assay for small molecule agonists of vitamin D receptor signaling (AID 588543; calls by dose curve;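 further: 0% = DMSO basal and 100% = reference agonist control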); settings: HEK293T VDR-UAS-bla, beta-lactamase ratio, 16 h; series mostly up to 76.8 µM
How it was run: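 Agonist-mode beta-lactamase reporter: HEK293T VDR-UAS-bla cells in charcoal-stripped 2% FBS, compound series 16 h 37 C, CCF4 2 h RT. EC50 from Hill fit, scaled against DMSO and 50 nM calcitriol control.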

[12] = target: Thyroid hormone receptor beta (Homo sapiens) (UniProt P10828); experiment: qHTS assay for small molecule agonists of thyroid hormone receptor beta signaling (AID 588545; calls by dose curve;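 further: 0% = DMSO only and 100% = 10 nM T3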); settings: TR-UAS-bla GripTite HEK 293, beta-lactamase ratio, agonist mode, 18 h, percent of T3 response, DMSO as zero; series mostly up to 76.7 µM
How it was run: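 Efficacy and EC50 values derive from Hill fits of qHTS titration data, normalized to 10 nM T3 and DMSO-only wells. HEK 293 reporter cells were stimulated for 18 hrs at 37 C, with beta-lactamase activity measured by CCF4 fluorescence.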

[13] = target: Thyroid hormone receptor beta (Homo sapiens) (UniProt P10828); experiment: qHTS assay for small molecule antagonists of thyroid hormone receptor beta signaling (AID 588547; active means well fitted inhibition curve with a large enough effect in the signal ratio, with a control signal flat, not every such curve was filed as active; the % refers to the signal ratio;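 further: cells stimulated with 0.4 nM T3 agonist during compound exposure; on the % scale 0 is the no-effect control and ±100 the full control effect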); settings: TR-UAS-bla HEK293, beta-lactamase ratio, antagonist mode, 18 h
How it was run: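 Inhibition of T3-driven (0.4nM final) beta-lactamase reporter activity was measured over 0.59 nM to 92 uM compound after 18 h at 37 C. The cells were GripTite HEK293 TR-UAS-bla in charcoal/dextran-stripped serum, with CCF4 ratio read-out and IC50 from Hill fits.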

[14] = qHTS assay for small molecule agonists of the antioxidant response element (ARE) signaling pathway (AID 651741; active means well fitted activation curve with a large enough effect in the signal ratio; the % refers to the signal ratio; further: % of control where 0% means no effect); settings: HepG2 ARE-bla reporter, beta-lactamase FRET ratio, 16 h; series mostly up to 96 µM
How it was run: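 Agonist activity is measured as ARE-driven beta-lactamase expression in a stable HepG2 reporter line, using 16 h compound treatment at 37 C and a FRET substrate fluorescence readout after 2 h.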

[15] = target: Tumor necrosis factor (Homo sapiens) (UniProt P01375); experiment: qHTS assay to identify small molecules that stimulate Tumor Necrosis Factor-alpha (TNF-alpha) secretion (AID 651757; active means well fitted curve in the direction sought with a large enough effect in the signal ratio; the % refers to the signal ratio; further: 0% is about no effect); settings: Human cells, HTRF 665/615 ratio; series mostly up to 92.2 µM
How it was run: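 THP-1 cells, 3000/well; compound 17 hrs, 37 C; add cryptate/XL665 anti-TNF-alpha antibody pair; 3 hr RT; TR-FRET (HTRF) read of secreted TNF-alpha. Quantitative HTS format.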

[16] = qHTS assay for small molecule antagonists of the retinoid-related orphan receptor gamma (ROR-gamma) signaling pathway - cell viability counter screen (AID 720652; active means well fitted curve in the direction sought with a large enough effect in the repeat runs; an effect the other way counts as inactive or inconclusive); settings: RORgamma reporter cell line viability counter screen; series mostly up to 92.2 µM
How it was run: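 CHO RORE-LUC/TET-ROR line, 1,000 cells/well, 37 C 5% CO2 5 hr; cpd or DMSO + doxycycline induction, 16 hr. CellTiter-Glo, 30 min RT, luminescence = ATP content.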

[17] = target: Nuclear receptor subfamily 1 group I member 2 (Rattus norvegicus) (UniProt Q9R1A7); experiment: qHTS assay for small molecule activators of the rat pregnane X receptor (rPXR) signaling pathway (AID 651751; call rule not given here; further: 0% is about no effect); settings: rPXR reporter cells, luciferase (One-Glo), 24 h
[18] = qHTS assay for small molecule activators of the human pregnane X receptor (PXR) signaling pathway (AID 720659; call rule not given here; further: 0% is about no effect); settings: DPX-2 HepG2 CYP3A4-luciferase, 24 h; series mostly up to 92.3 µM
[19] = target: Glucocorticoid receptor (Homo sapiens) (UniProt P04150); experiment: qHTS assay for small molecule agonists of glucocorticoid receptor signaling (AID 588532; active means well fitted curve in the direction sought with a large enough effect in the signal ratio, with a control signal flat; the % refers to the signal ratio;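 further: 100% = dexamethasone at 0.1 µM and 0% = DMSO only wells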); settings: HeLa MMTV-bla, beta-lactamase ratio, agonist, 18 h; active compounds read high; percent of dexamethasone control, DMSO zero
How it was run: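 Agonist-mode qHTS: GRE-driven beta-lactamase in HeLa cells exposed 18 h to titrated compounds (up to 92 uM), then CCF4 ratio read after 2 h at RT; Hill-fitted EC50, efficacy relative to 0.1 uM dexamethasone.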

[20] = target: Glucocorticoid receptor (Homo sapiens) (UniProt P04150); experiment: qHTS assay for small molecule antagonists of glucocorticoid receptor signaling (AID 588533; active means well fitted inhibition curve with a large enough effect in the signal ratio, with a control signal flat, not every such curve was filed as active; the % refers to the signal ratio); settings: HeLa MMTV-bla, GRE beta-lactamase ratio, antagonist mode, 18 h; series mostly up to 76.8 µM
How it was run: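 Antagonist-mode qHTS: compound titrations added to GRE-bla HeLa cells, then dexamethasone 2 nM final; 18 h, 37 C. CCF4 FRET fluorescence normalized to dexamethasone and DMSO; IC50 from Hill fit.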

Sequence of Estrogen receptor (Homo sapiens) (P03372 whole entry, looked up): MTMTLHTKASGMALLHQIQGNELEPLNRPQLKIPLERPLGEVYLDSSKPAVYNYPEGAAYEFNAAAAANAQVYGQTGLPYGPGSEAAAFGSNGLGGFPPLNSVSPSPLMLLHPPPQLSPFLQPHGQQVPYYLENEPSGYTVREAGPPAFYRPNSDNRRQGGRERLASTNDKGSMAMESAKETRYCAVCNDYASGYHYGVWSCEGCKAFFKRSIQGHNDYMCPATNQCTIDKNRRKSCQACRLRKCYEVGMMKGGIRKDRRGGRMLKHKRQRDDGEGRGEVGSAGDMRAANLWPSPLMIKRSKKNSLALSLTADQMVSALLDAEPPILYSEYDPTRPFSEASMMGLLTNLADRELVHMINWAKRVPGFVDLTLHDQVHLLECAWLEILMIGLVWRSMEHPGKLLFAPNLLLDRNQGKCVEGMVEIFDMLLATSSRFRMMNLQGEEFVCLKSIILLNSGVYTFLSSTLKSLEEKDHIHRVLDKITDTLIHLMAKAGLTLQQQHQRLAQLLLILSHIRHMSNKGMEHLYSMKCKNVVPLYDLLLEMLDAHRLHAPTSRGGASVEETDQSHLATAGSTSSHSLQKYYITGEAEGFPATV
Sequence of Vitamin D3 receptor (Homo sapiens) (P11473 whole entry, looked up): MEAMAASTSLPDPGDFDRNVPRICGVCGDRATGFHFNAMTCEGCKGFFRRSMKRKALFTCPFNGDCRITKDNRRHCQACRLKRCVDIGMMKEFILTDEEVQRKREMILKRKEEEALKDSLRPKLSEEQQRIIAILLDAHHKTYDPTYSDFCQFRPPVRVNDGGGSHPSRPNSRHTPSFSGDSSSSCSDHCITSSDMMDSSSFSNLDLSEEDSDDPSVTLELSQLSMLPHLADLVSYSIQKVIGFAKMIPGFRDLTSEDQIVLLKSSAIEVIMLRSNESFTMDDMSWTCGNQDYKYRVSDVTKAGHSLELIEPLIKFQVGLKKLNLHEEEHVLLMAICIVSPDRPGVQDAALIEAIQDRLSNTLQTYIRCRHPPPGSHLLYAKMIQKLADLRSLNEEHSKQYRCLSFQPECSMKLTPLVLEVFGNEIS
Sequence of Tumor necrosis factor (Homo sapiens) (P01375 whole entry, looked up): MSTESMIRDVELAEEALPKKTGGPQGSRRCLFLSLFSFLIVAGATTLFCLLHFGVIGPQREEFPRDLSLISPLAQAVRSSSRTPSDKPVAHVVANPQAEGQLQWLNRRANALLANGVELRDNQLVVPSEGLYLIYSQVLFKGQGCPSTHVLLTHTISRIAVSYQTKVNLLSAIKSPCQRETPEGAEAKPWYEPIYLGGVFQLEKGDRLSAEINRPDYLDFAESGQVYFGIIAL
Sequence of Cytochrome P450 3A4 (Homo sapiens) (P08684 whole entry, looked up): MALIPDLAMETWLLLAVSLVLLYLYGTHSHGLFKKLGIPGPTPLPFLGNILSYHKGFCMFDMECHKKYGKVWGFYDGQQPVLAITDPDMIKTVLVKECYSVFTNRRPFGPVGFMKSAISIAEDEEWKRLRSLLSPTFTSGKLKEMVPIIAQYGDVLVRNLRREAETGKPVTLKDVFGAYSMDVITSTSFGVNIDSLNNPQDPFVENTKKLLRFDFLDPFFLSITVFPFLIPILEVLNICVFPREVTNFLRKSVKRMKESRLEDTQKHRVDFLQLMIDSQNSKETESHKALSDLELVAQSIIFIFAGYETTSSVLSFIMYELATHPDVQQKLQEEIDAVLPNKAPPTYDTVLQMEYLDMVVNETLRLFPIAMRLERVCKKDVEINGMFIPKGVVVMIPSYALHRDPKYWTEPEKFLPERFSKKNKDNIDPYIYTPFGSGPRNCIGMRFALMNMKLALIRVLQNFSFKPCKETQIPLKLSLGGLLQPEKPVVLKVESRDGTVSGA
Sequence of Thyroid hormone receptor beta (Homo sapiens) (P10828 whole entry, looked up): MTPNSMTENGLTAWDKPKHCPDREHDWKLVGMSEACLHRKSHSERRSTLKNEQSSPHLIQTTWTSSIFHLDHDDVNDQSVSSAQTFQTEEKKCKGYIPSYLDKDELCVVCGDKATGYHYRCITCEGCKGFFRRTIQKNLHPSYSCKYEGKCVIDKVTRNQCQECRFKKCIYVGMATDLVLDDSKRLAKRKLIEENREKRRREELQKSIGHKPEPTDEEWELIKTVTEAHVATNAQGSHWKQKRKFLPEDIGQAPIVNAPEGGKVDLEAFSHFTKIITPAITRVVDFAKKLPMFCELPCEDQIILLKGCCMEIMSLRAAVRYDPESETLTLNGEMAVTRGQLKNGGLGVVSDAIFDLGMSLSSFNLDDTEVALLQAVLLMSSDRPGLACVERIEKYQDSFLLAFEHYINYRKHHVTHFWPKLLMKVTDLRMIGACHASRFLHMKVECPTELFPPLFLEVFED
Sequence of Bile acid receptor (Homo sapiens) (Q96RI1 whole entry, looked up): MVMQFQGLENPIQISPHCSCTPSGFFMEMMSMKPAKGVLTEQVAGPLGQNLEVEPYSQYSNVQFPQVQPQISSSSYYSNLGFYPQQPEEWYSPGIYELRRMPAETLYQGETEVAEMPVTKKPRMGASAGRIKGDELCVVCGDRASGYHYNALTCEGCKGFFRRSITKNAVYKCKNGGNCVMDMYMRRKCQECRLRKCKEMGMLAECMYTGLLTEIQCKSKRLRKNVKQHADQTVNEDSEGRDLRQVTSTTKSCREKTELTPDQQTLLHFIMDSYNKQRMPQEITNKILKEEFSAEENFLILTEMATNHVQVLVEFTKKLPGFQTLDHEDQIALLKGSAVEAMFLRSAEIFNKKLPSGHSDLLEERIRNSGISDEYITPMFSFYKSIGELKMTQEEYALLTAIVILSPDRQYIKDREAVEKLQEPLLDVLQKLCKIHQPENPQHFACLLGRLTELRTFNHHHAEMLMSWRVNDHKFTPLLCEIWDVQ
Sequence of Glucocorticoid receptor (Homo sapiens) (P04150 whole entry, looked up): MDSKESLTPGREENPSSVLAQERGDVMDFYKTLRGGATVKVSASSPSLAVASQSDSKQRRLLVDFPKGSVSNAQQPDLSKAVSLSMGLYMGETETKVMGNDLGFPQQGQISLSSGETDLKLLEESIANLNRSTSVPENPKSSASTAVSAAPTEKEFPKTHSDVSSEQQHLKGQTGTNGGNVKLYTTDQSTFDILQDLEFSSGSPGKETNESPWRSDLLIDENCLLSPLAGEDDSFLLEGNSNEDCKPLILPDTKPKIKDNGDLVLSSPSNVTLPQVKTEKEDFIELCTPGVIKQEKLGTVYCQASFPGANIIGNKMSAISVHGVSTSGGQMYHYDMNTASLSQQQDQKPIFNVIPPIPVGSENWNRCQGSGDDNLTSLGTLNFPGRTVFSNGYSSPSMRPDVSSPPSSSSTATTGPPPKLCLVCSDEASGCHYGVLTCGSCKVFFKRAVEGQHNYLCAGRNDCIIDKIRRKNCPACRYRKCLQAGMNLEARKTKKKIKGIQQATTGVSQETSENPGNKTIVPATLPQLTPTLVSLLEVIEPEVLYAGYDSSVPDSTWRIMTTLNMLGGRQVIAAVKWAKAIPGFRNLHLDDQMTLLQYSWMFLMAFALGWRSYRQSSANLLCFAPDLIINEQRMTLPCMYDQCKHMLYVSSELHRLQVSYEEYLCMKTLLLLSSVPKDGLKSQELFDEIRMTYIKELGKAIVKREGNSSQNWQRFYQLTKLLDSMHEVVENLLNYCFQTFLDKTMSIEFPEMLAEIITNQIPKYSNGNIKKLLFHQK
Sequence of Nuclear receptor subfamily 1 group I member 2 (Rattus norvegicus) (Q9R1A7 whole entry, looked up): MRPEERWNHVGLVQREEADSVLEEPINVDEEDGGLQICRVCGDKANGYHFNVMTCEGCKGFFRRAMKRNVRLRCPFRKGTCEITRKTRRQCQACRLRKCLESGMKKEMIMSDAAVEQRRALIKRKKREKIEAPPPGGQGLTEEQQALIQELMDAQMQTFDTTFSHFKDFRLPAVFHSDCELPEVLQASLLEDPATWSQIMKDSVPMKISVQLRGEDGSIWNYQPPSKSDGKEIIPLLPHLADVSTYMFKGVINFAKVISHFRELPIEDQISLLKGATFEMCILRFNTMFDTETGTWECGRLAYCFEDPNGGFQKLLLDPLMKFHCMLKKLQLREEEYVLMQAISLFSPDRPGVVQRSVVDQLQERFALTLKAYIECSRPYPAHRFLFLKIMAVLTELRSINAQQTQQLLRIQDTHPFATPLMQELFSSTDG

Cc1ccc2ccccc2c1
inactive: Potency [1] > 92 µM | outcome [2] | Potency [3] | Potency [4] | Potency [5] | Potency [6] | Potency [7] | Potency [8] | activation [9] -0.561% | outcome [10] | outcome [11] | outcome [12] | activity change % (negative = inhibition) [13] 0.181% | Potency [14] | outcome [15] | Potency [16] | max response [17] 6.07% | outcome [18]

C=C(C)C(=O)OCC1CO1 (centres undefined)
inactive: Potency [1] > 92 µM | Potency [3] | Potency [4] | Potency [5] | Potency [6] | Potency [7] | Potency [8] | activation [9] -3.45% | activation [19] -3.77% | Potency [20] | outcome [10] | outcome [11] | outcome [12] | activity change % (negative = inhibition) [13] 6.72% | outcome [15] | Potency [16] | max response [17] -2.46% | outcome [18]

Nc1c(Cl)c(Cl)nc(C(=O)O)c1Cl
inactive: Potency [1] > 92 µM | outcome [2] | Potency [3] | Potency [4] | Potency [5] | Potency [6] | Potency [7] | Potency [8] | activation [19] -2.38% and -16.4% and -2.51% | Potency [20] | outcome [12] | activity change % (negative = inhibition) [13] -17.9% and -15% and -2.55% | Potency [14] | outcome [15] | Potency [16] | max response [17] -1% and -3.34% and -1.89% | outcome [18]

CCCCCCCC(=O)Cl
inactive: Potency [1] > 92 µM | outcome [2] | Potency [3] | Potency [4] | Potency [5] | Potency [6] | Potency [7] | Potency [8] | activation [9] 0.289% | activation [19] 5.97% | Potency [20] | outcome [12] | activity change % (negative = inhibition) [13] 11.9% | outcome [15] | Potency [16] | max response [17] 5.82% | outcome [18]

CC(C)(c1ccccc1)c1ccc(O)cc1
inactive: Potency [1] > 92 µM | outcome [2] | Potency [3] | Potency [5] | Potency [6] | Potency [7] | Potency [8] | activation [9] 1.02% and 4.37% | activation [19] 2.95% and 9.77% | Potency [20] | outcome [10] | outcome [11] | outcome [12] | activity change % (negative = inhibition) [13] -5.71% and 17.9% | outcome [15] | Potency [16] | max response [17] 0.482% and 0.567%

CN=C=S
inactive: Potency [1] > 92 µM | outcome [2] | Potency [3] | Potency [5] | Potency [6] | Potency [7] | Potency [8] | activation [9] 2.73% and -2.27% | outcome [10] | outcome [11] | outcome [12] | activity change % (negative = inhibition) [13] -1.38% and -7.2% | Potency [14] | outcome [15] | max response [17] 1.38% and 4.99% | outcome [18]

C=CCOC(C)=O
inactive: Potency [1] > 92 µM | outcome [2] | Potency [3] | Potency [4] | Potency [5] | Potency [6] | Potency [7] | Potency [8] | activation [9] -1.61% | activation [19] 10.3% | Potency [20] | outcome [10] | outcome [11] | activity change % (negative = inhibition) [13] 14.6% | Potency [14] | outcome [15] | Potency [16] | max response [17] -1.67% | outcome [18]

C=CC(C)=O
inactive: Potency [1] > 92 µM | Potency [3] | Potency [4] | Potency [5] | Potency [6] | Potency [7] | Potency [8] | activation [9] -1.53% | activation [19] -1.11% | Potency [20] | Potency [14] | outcome [15] | Potency [16] | max response [17] 1.84% | outcome [18]

c1ccc(OP(Oc2ccccc2)Oc2ccccc2)cc1
inactive: outcome [2] | Potency [3] | Potency [5] | Potency [6] | Potency [7] | Potency [8] | activation [19] 10.9% and -3.42% | Potency [20] | outcome [10] | outcome [11] | outcome [12] | activity change % (negative = inhibition) [13] 5.76% | outcome [15] | Potency [16] | max response [17] 0.576% and -1.05% | outcome [18]

C1CCC2CCCCC2C1 (centres undefined)
inactive: Potency [1] > 92 µM | outcome [2] | Potency [3] | Potency [5] | Potency [6] | Potency [7] | Potency [8] | activation [9] -3.01% | activation [19] 11.1% | Potency [20] | outcome [10] | outcome [11] | outcome [12] | activity change % (negative = inhibition) [13] 10.1% | outcome [15] | Potency [16] | max response [17] 1.72% | outcome [18]

C=CCOC(=O)c1ccccc1N
inactive: Potency [1] > 92 µM | outcome [2] | Potency [3] | Potency [4] | Potency [5] | Potency [6] | Potency [7] | Potency [8] | activation [19] 3.1% | Potency [20] | outcome [10] | outcome [11] | outcome [12] | activity change % (negative = inhibition) [13] -21.1% | outcome [15] | Potency [16] | max response [17] 4.98% | outcome [18]
